Assay outcomes as filed in PubChem.
Only a selection was taken, and hits are over-represented in it overall.
SF-1 inh: inhibitors of human nuclear receptor SF-1; inhibition, % at 10 µM; CHO-K1 Gal4-SF-1 LBD luciferase reporter; 65,000 tested, 0.55% active; Q13285;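 active = inhibition above the mean inhibition of all tested compounds plus 3 SD, cut at about 48% in these data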;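 note: 0% = SF-1 transfected cells with DMSO and 100% = mock-transfected cells lacking SF-1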
* hit, by the source's call.

SMILES	SF-1 inh
CNC(C(=O)c1ccccc1)C(OC)c1ccccc1 (stereo unspecified)	-5.1
Cc1ccc2c(c1)CC1(CN2C)C(=O)NC(=O)N(c2cc(C)ccc2C)C1=O (stereo unspecified)	11.2
COc1ccccc1-n1c(-c2ccoc2)nc2ccccc2c1=O	4.4
CC(=O)Nc1ccc(OC(=O)N2CCCCC2)cc1	4.1
CCn1nc(-c2cccs2)nc2c(=O)n(C)c(=O)nc1-2	96.0*
COc1cc2nc(CN3CC=C(c4ccccc4)CC3)[nH]c(=O)c2cc1OC	87.7*
Cc1[nH]c2c(Cl)cccc2c1CCN	11.5
COc1cc2c(C(=O)N3CCN(C)CC3)c(C)n(C)c2cc1Br	2.1
COc1ccc(CC[n+]2cc(/N=C(\C)[O-])on2)cc1OC	10.0
Cc1cccc(-n2c(CN3C(=O)c4ccccc4C3=O)nc3ccccc3c2=O)n1	-1.4
